G9a block: blocks human histone lysine methyltransferase G9a | Potency, µM (top dose mostly 102 µM), for the others: at the top dose activity, negative = inhibition, hits mostly inhibitors | G9a H3K9 monomethylation, AlphaScreen, 2 h | actives 8.8% (n = 350,000) | Q96KQ7; further: on the % scale 0 is the no-effect control and ±100 the full control effect; nearly all actives have a fitted effect of over 75% in size
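Methyltransferase reactions run at room temperature for 2 h (20 nM enzyme, 500 nM biotin-H3K9 peptide, 20 uM SAM) after a 15 min compound preincubation; product detected by AlphaScreen beads and anti-H3K9me1 antibody.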
BAZ2B block: inhibitors of human BAZ2B bromodomain | AlphaScreen BAZ2B-H3K14Ac peptide displacement | AID 504333 | actives 4.4% (n = 360,000) | Q9UIF8 | Potency, µM (highest dose often 114 µM), for the others: at the highest dose activity change, negative = inhibition, most hits filed as inhibitors; further: on the % scale 0 is the no-effect control and ±100 the full control effect; nearly all actives have a fitted effect of over 60% in size
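In this displacement format the biotinylated H3(5-23) peptide acetylated at Lys14 serves as ligand at 50 nM, with BAZ2B at 50 nM in PBS pH 7.4 containing 0.01% Tween-20. Donor and acceptor beads are 10 ug/mL final.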
HP1b chromo inh: HP1-beta chromodomain-methylated histone interaction inhibition | AlphaScreen HP1-beta / biotin-H3K9me3 peptide binding | actives 0.56% (n = 390,000) | P83916 | Potency, µM (highest dose often 114 µM), for the others: at the highest dose activity change, negative = inhibition, hits mostly inhibitors | AID 540317; further: nearly all actives have a fitted effect of over 70% in size
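AlphaScreen: HP1-beta (50 nM) preformed 30 min with biotin-H3(1-18)K9me3 peptide (50 nM) in PBS pH 7.4, 0.01% Tween-20. Compound added for 30 min at RT, then streptavidin donor/nickel chelate acceptor beads (10 ug/mL) for 30 min.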
Sfp PPTase inh: blocks B. subtilis Sfp PPTase activity | Q9F4F7 | Biochemical Sfp PPTase activity, qHTS | Potency, µM, for inactives: largest response in the series, negative = inhibition, usual class: inhibitors | actives 3.5% (n = 310,000) | AID 1490;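 further: the enzyme is Sfp with the accession as filed and its product quenches rhodamine fluorescence; 0% = enzyme reaction without inhibitor and -100% = no enzyme wells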
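Reaction rates are the 30-min fluorescence difference (ex 525, em 598 nm) in wells containing 15 nM Sfp, 5 uM rhodamine-CoA and 12.5 uM BHQ-2-YbbR at pH 7.6 with 10 mM MgCl2.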
TDP1 inh: TDP1 (human) enzyme inhibition; recombinant TDP1, AlphaScreen DNA substrate cleavage; Potency, µM (highest dose often 130 µM), without a hit: at the highest dose activity change, negative = inhibition, most hits filed as inhibitors; actives 0.28% (n = 350,000); AID 485290; further: on the % scale 0 is the no-effect control and ±100 the full control effect; nearly all actives have a fitted effect of over 40% in size
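E. coli-derived human Tdp1, 1 nM final. Cpd preinc 15 min RT; substrate 15 nM final, 5 min RT; AS bead mix 10 ug/ml final, 10 min RT. Signal loss = tyrosine-FITC cleavage. No-enzyme wells = max signal.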
JMJD2A Tudor inh: JMJD2A Tudor domain (human) inhibition | O75164 | Potency, µM (highest dose often 114 µM), without a hit: at the top dose activity change, negative = inhibition, usual class: inhibitors | AlphaScreen JMJD2A-Tudor / H3K4me3 peptide binding | actives 4.4% (n = 390,000); further: on the % scale 0 is the no-effect control and ±100 the full control effect; nearly all actives have a fitted effect of over 50% in size
Target sequence (O75164 whole entry, looked up, the tested form may be a part): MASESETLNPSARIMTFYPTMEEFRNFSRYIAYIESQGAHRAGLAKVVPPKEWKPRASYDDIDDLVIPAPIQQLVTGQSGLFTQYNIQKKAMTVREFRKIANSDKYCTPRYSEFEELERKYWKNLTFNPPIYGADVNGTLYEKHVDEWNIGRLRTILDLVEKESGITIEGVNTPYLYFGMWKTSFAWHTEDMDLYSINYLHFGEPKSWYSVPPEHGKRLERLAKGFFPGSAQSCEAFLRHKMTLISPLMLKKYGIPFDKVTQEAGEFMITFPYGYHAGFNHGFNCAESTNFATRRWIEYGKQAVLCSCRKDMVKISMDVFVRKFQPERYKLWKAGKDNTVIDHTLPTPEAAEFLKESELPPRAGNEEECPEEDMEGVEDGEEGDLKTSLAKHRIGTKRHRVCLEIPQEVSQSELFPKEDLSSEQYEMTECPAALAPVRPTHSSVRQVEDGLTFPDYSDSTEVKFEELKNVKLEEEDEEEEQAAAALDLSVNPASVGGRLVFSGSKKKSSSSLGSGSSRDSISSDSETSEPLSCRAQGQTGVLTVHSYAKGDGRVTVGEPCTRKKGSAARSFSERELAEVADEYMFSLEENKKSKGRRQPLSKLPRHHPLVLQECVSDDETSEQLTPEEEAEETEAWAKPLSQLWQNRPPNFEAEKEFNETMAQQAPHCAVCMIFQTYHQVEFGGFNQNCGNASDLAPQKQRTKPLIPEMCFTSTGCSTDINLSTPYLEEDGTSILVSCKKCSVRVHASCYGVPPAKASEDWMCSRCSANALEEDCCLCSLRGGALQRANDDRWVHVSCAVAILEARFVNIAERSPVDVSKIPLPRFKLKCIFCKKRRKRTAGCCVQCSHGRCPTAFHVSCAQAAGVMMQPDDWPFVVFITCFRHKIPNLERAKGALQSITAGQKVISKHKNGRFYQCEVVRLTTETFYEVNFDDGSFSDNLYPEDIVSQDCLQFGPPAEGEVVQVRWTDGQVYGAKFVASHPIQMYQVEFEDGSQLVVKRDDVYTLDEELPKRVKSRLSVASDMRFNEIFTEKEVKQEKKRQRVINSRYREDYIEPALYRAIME
* hit, by the source's call; ? = inconclusive; . = not tested or not shown; ! = not active in a repeat; [ ] = remark or other dose. In the library only some 12% were active in any assay of this set; here they are far more common. The call rests on the fitted dose curve; in most records, active means well fitted curve in the direction sought with a large enough effect; inconclusive means small, poorly fitted or top-dose-only effect, or another doubt; inactive means no such curve, though single readings can be large; an effect the other way counts as inactive or inconclusive. Potency means the concentration at half of the fitted maximal effect.

SMILES	G9a block	BAZ2B block	HP1b chromo inh	Sfp PPTase inh	TDP1 inh	JMJD2A Tudor inh
COc1ccc(C(=O)C(=NNc2ccccc2)c2ccc(OC)cc2)cc1	.	.	?	.	.	44.7µM*
CCN(C(=O)COC(=O)c1ccccc1Cc1ccccc1)c1c(N)n(Cc2ccccc2)c(=O)[nH]c1=O	.	.	17.5%	.	.	-10.1%
CCC(C)(C)NC(=O)C(c1ccccc1Cl)N(C(=O)CCC(=O)Nc1cc(C)on1)C(C)(C)C (stereo unspecified)	-4.3%[59 µM]	-8.2%	0.0%	1.4%	9.9%	56.2µM*
Cc1ccc(S(=O)(=O)N2[C@@H](c3ccc(C(C)(C)C)cc3)C(C(=O)O)=CC[C@H]2c2ccc(C(C)C)cc2)cc1	.	.	8.5%	.	-19.2%	79.4µM*
COC(=O)c1cc(OC)c(OC)cc1NC(=S)N1CCN(c2ccccn2)CC1	-4.6%	?	11.0%	-0.3%	-3.7%	-10.7%
COC(=O)c1sc2cccc(F)c2c1S(=O)(=O)Nc1ccc(N(C)C)cc1	11.2µM*	?	-12.4%	.	4.5%	?
O=C(NCc1ccco1)c1ccccc1NS(=O)(=O)c1cccs1	?	-3.6%	19.9%	3.6%	5.2%	-21.6%
Cc1cccc(N2CCN(C(=O)Cc3cn(C)c4ccccc34)CC2)c1C	50.1µM*	?	?	10.9%	-5.3%	17.8µM*
CCOc1ccc(-c2c(C)sc3nc[nH]c(=O)c23)cc1	9.7%	-0.2%	47.9%	12.9%	.	89.1µM*
CC(=O)C1=C(O)C(=O)N(CCC(=O)O)C1c1ccccc1Cl (stereo unspecified)	24.2%[12.7 µM]	?	-2.3%	15.2%	-5.9%	22.4µM*
Cc1cccc(-n2ncc3c(=O)[nH]c(SCC(=O)N4CC(=O)Nc5ccccc54)nc32)c1	12.1%[12.7 µM]	10.0%	23.5%	.	-0.8%	-15.5%
O=c1[nH]c2ccccc2nc1Cc1ccc(Cl)cc1	20.5%	0.7%	5.2%	-5.6%	1.9%[0.0935 µM]	1.8%
COc1cccc(OC)c1C(=O)NC(=S)Nc1ccc2c(c1)Cc1ccccc1-2	?	-1.0%	7.2%	3.1%	2.0%	-13.1%
Cc1ccc(O)c(NC(=O)C2CCCN2C(=O)OCc2ccccc2)c1 (stereo unspecified)	3.2%	-27.8%	28.8%	9.1%	0.7%	-18.0%
Cc1cc(Cl)cc(Cl)c1OCCOc1cccc2cccnc12	23.8%[12.7 µM]	4.4%	17.4%	?	0.0%	-8.7%
C[n+]1ccccc1/C=N/O	-32.7%[2.33 µM]	-13.6%	59.5%	11.2%	-5.1%[56.1 µM]	35.5µM*!
COc1ccc(C(=O)NCc2nnc(SCC(=O)c3ccc(F)cc3)n2C)cc1OC	-2.3%[0.501 µM]	8.6%	12.6%	.	5.3%	-3.4%
CCN(CC)CCNC(=O)COc1ccc(Cl)cc1Cl	?	-8.8%	21.2%	15.6%	-1.0%	-13.7%
COCCNC(=O)CNC(c1ccccc1)c1ccccc1	44.7µM*	56.2µM*	.	44.7µM*	5.4%	.
O=c1[nH]c2ccc(Br)cc2c(-c2ccccc2)c1CN1CCOCC1	50.1µM*	-11.4%	12.6%	-10.7%	6.1%	?
CC(C)CCn1c(SCc2ccc(Cl)cc2)nc2c1c(=O)[nH]c(=O)n2C	14.1µM*	-25.7%	-32.4%	44.7µM*	0.0%	-20.8%
COc1ccc(NC(=O)CCS(=O)(=O)c2ccc3c(c2)n(C)c(=O)c(=O)n3C)cc1Cl	1.8%[59 µM]	-1.6%	30.4%	.	2.5%	-1.7%
O=C(c1ccc(Br)cc1)N1CCN(CCc2ccncc2)CC1	4.2%[59 µM]	-21.0%	39.6%	.	-2.6%	-7.6%
COc1cccc(/C=C2/NC(=O)N(CC(=O)Nc3ccc(C)cc3)C2=O)c1OCc1cccc(C(=O)O)c1	?	25.1µM*	?	?	3.1%[0.0935 µM]	?
COc1cccc(C2C(C#N)=C(NC(=O)CCc3ccccc3)Oc3ccc4ccccc4c32)c1 (stereo unspecified)	.	.	.	.	.	-24.0%
SMILES	G9a block	BAZ2B block	HP1b chromo inh	Sfp PPTase inh	TDP1 inh	JMJD2A Tudor inh
Cc1ccc(Cl)cc1NC(=O)C(C)n1nnc2sc3c(c2c1=O)CCCC3 (stereo unspecified)	-28.5%[59 µM]	-2.6%	38.3%	.	0.0%	-15.1%
O=[N+]([O-])c1cccc2c(N3CCCC3)ccnc12	31.6%[12.7 µM]	-13.6%	7.0%	14.8%	-5.5%	-13.1%
CCn1cnc2sc(C(=O)N(Cc3ccc(N(C)C)cc3)Cc3ccco3)c(C)c2c1=O	15.8µM*	44.7µM*	35.5µM*	?	8.3%	50.1µM*
Cc1ccc(OCCCn2ccnc2)c(Br)c1	14.1µM*	56.2µM*	?	0.4%	7.0%	22.4µM*
Cc1cccc(CSc2ccc(S(=O)(=O)N3CCCC3)cn2)c1	14.1µM*	54.1%	140.7%	.	-13.1%	80.1%
CCOc1ccc(S(=O)(=O)N2CCCCC2)cc1NC(=O)CSCc1c(C)noc1C	19.2%[2.33 µM]	2.7%	25.1%	.	.	-8.9%
S=c1[nH]nc(COc2ccccc2)n1/N=C/C=C/c1ccco1	.	44.7µM*	?	56.2µM*	.	20µM*
CCOc1ccc(S(=O)(=O)N/N=C2/CC(c3ccccc3)Oc3ccccc32)cc1 (stereo unspecified)	7.94µM*	-29.0%	26.2%	13.9%	3.4%	-31.5%
CC(C)[C@@H]1N[C@]2(C(=O)Nc3ccccc32)[C@@H]2C(=O)N(c3cccc(C(F)(F)F)c3)C(=O)[C@@H]21	50.1µM*	10.9%	34.2%	18.8%	3.8%	-7.5%
COc1cc(NC2=Nc3cccc4cccc2c34)cc(OC)c1OC	50.1µM*	50.1µM*	?	-1.6%	-4.3%	?
COc1ccccc1NC(=S)NNC(=O)c1c(Cl)c(C)nn1C	25.1µM*	-27.6%	20.0%	3.2%	5.8%	-19.9%
CN(C)C=Nc1nonc1-c1ncn[nH]1	22.4µM*	-10.0%	10.4%	?	-1.9%	2.51µM*
COc1ccc(/C=C2/C(=O)N(c3ccccc3)N=C2C)cc1OC	70.8µM*	-12.0%	4.3%	12.8%	.	-30.1%
COc1cc(C2C3=C(CC(C)(C)CC3=O)N(C)C3=C2C(=O)CC(C)(C)C3)cc(Br)c1O	70.8µM*	12.2%	49.2%	-3.9%	.	-9.6%
